# GRP78 ERSR act = ER stress response induction in glioma; AID 602332; U87-MG GRP78 promoter luciferase reporter, 16 h; Potency, µM, hits mostly activators; actives 0.02% (n = 420,000); further: series mostly up to about 76 µM; nearly all actives have a fitted effect of over 35% in size
#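 ERSR induction read as luciferase luminescence (Bright-Glo, 10 min at room temperature) in stably transfected human U87-MG glioma cells exposed to compounds for 16 h, using GRP78 as sensor.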
# 12-LOX inh = ALOX12 (human) lipoxygenase inhibition; purified 12hLO, xylenol orange hydroperoxide absorbance; Potency, µM (doses to about 108 µM), actives largely listed as inhibitors; actives 1.1% (n = 580,000); P18054; AID 1671190
#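 Hydroperoxide product was detected by ferrous iron/xylenol orange as the 573 to 405 nm absorbance ratio. Arachidonic acid at 40 uM (final) was turned over for 30 min at room temperature by 150 nM human 12hLO, pH 7.0 Hepes buffer, after 15 min compound preincubation.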
# Sfp PPTase inh = Sfp phosphopantetheinyl transferase inhibition | Q9F4F7 | Biochemical Sfp PPTase activity, qHTS | Potency, µM, most hits filed as inhibitors | actives 3.5% (n = 310,000) | AID 1490;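 further: the enzyme is Sfp with the accession as filed and its product quenches rhodamine fluorescence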
#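 Buffer: 50 mM Hepes-Na pH 7.6, 10 mM MgCl2, 0.01% Nonidet P-40, 0.01% BSA. Enzyme 15 nM, pre-exposed to compound 15 min; substrates then added and fluorescence change tracked over 30 min.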
# G9a block = G9a (human) methyltransferase inhibition. G9a H3K9 monomethylation, AlphaScreen, 2 h. Potency, µM (titrated, usually from 102 µM), usual class: inhibitors. actives 8.8% (n = 350,000); further: nearly all actives have a fitted effect of over 75% in size
# Target sequence (Q96KQ7 913-1193 limits assumed): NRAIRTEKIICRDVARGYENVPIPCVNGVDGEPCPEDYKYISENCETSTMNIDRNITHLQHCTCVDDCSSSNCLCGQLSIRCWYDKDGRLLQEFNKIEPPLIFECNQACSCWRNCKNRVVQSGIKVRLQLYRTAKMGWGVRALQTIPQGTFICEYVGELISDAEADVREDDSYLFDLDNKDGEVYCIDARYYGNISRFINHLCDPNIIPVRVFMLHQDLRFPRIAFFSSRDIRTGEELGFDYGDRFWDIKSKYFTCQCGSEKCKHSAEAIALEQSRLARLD
#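 Signal arises when biotinylated H3K9 peptide, once monomethylated, bridges streptavidin donor and antibody-captured acceptor beads. Enzyme at 20 nM was preincubated 15 min with test compounds; peptide 500 nM and SAM 20 uM then reacted for 2 h.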
# VDR inh = vitamin D3 receptor (human) inhibition | P11473 | VDR-SRC2-3 peptide fluorescence polarization, 2 h | Potency, µM, most hits filed as inhibitors | actives 0.93% (n = 400,000)
# Target sequence (P11473 whole entry, looked up): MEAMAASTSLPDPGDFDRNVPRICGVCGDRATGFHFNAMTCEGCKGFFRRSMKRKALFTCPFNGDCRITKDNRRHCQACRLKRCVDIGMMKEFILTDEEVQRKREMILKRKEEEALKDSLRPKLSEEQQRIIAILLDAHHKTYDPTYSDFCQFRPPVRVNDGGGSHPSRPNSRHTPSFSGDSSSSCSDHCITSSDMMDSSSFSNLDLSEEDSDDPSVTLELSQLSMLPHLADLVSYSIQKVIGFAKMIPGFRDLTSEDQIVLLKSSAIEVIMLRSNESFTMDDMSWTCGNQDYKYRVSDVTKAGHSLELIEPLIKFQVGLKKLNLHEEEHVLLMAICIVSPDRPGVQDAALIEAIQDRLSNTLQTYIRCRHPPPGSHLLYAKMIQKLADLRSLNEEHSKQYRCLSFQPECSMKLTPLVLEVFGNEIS
#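 Two reagent solutions held at 4 deg C in the dark were dispensed, compounds pinned at 23 nl, and the mixture incubated 2 h at room temperature. Read-out: fluorescence polarization of VDR–SRC2-3 peptide binding.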
# Numbers stand for hits; – = inactive; ? = inconclusive; · = no result shown; ! = not active in a repeat; [ ] = remark or other dose. This is one part of a sample in which hits are shown more often than they occur. The call rests on the fitted dose curve; in most records, active means well fitted curve in the direction sought with a large enough effect; inconclusive means small, poorly fitted or top-dose-only effect, or another doubt; inactive means no such curve, though single readings can be large; an effect the other way counts as inactive or inconclusive.
SMILES,GRP78 ERSR act,12-LOX inh,Sfp PPTase inh,G9a block,VDR inh
C=CCNC(=S)N/N=C/c1cn(-c2ccccc2)nc1-c1ccc(OC)cc1,–,40µM,–,–,–
COc1ccc(/C=N/Nc2nncn2N)cc1Br,–,–,–,·,22.4µM
C=CCc1cc(Cl)ccc1OCCCNC(C)CC (stereo not given),–,?,–,10µM,–
CC1(C)OC2C(CO)OC(n3cnc4c(=S)nc[nH]c43)C2O1 (stereo not given),–,?,16µM,8.9µM,–
Cn1c(=O)c2c(nc(CN(Cc3ccccc3)Cc3ccccc3)n2CC(N)=O)n(C)c1=O,·,–,·,·,·
O=C(O)CC(NCc1ccco1)C(=O)OCC1CCCO1 (stereo not given),–,?,–,7.9µM,–
COc1ccc(F)cc1S(=O)(=O)Nc1ccncc1,–,–,–,·,–
CCOc1ccc(N(C(C)C(=O)NC2CCCCCC2)S(C)(=O)=O)cc1 (stereo not given),–,–,–,14µM,–
Cc1nn(C)cc1/C=C1\SC(=S)NC1=O,–,?,–,?,–
CCOc1ccc(-n2cc(-c3ccccc3)c3c(NCC4CCCO4)ncnc32)cc1 (stereo not given),·,–,·,·,·
O=C(O)c1ccccc1NS(=O)(=O)c1cccc(C(F)(F)F)c1,–,–,–,–[2.33 µM],–
CC1(C)CC(NC(=O)c2nc(-c3ccc4cc[nH]c4c3)no2)CC(C)(C)N1,·,–,·,·,·
O=C(CC1CCCCC1)N1CCCC(c2noc(COc3ccccc3)n2)C1 (stereo not given),·,–,·,·,·
CC1(COc2ccccc2)COc2ccc(C(=O)NCCc3ccccn3)cc2N1 (stereo not given),·,18µM,·,·,·
COc1cccc(C2CC(c3ccc(C)cc3)=NN2C(=O)c2ccccc2F)c1OC (stereo not given),–,–,–,–,–
NNC(=O)c1cc(O)c(O)c(O)c1,–,?,32µM,8.9µM,–
Cc1sc2nc(CSCC(=O)Nc3ccc(Cl)cc3F)[nH]c(=O)c2c1C,–,–,·,–,–
CC(=O)c1c(C)nc(-c2ccc(OCC(=O)Nc3ccc(F)cc3)cc2)n1O,–,–,–,18µM,–
CCN1C(C(=O)c2ccccc2)=C(OC(=O)COc2ccccc2)c2ccccc2S1(=O)=O,–,–,·,12.6µM,–
O=C(CC1Sc2ccccc2NC1=O)Nc1cccc(C(=O)O)c1 (stereo not given),–,–,–,40µM,–
COc1ccc(S(=O)(=O)c2cn(CC(=O)Nc3ccc(C)c(F)c3)c3nc(C)ccc3c2=O)cc1,·,–,·,·,·
Nc1ccccc1OCC(F)(F)F,·,–,·,·,·
CC(C)N=c1cc2n(-c3ccc(Cl)cc3)c3ccccc3nc-2cc1Nc1ccc(Cl)cc1,–,–,?,2.51µM,?
CN(C)c1ccc(CN2CC[C@H](c3nc4c(C(N)=O)cccc4[nH]3)C2)cc1,·,–,·,·,·
Cc1ccc(C)c(CN2C(=O)C3CCCN3c3ccc(C#N)cc32)c1 (stereo not given),–,–,–,?,–
SMILES,GRP78 ERSR act,12-LOX inh,Sfp PPTase inh,G9a block,VDR inh
CC(C)(C)c1ccc(C2CC2C(=O)N/N=C\c2ccc[nH]2)cc1 (stereo not given),–,–,–,40µM,–
CCc1cccc(C)c1NC(=O)CCc1c(C)nc2c3ccccc3nn2c1C,·,–,·,·,·
C/C(=N\NC(=O)c1n[nH]c2c1CCC2)c1ccco1,–,–,–,–,–
CC(C)(C)c1ccc(C2CC2C(=O)N/N=C/c2ccc(Cl)cc2)cc1 (stereo not given),·,–,·,·,·
NC(=S)Cc1nc2n(n1)Cc1ccccc1-2,–,?,56.2µM,3.98µM,–
O=c1oc2c(O)c(O)cc3c(=O)oc4c(O)c(O)cc1c4c23,?,?,?,1.3µM,40µM!
CCCOC(c1ccccc1)(c1ccccc1)C(Oc1nc(C)cc(C)n1)C(=O)O (stereo not given),–,–,–,70.8µM,–
COc1cccc(CN2CCN(c3ncccn3)CC2)c1,–,0.79µM,–,11µM,–
CCNC(=O)OCCC12CC3CC(CC(C3)C1)C2,–,–,–,–,–
O=C(CN1C(=O)C2C3C=CC(C3)C2C1=O)Nc1nc2ccccc2[nH]1 (stereo not given),–,–,–,79µM,–
O=C(NCC(=O)N1CCSCC1)C1CCCN(S(=O)(=O)c2ccc(Cl)cc2)C1 (stereo not given),·,–,·,·,·
CCC(=S)/C=C1\Sc2ccccc2N1CCCS(=O)(=O)O,–,?,–,·,70.8µM
CCC(C(=O)NCCn1ccn2nc(-c3ccc(OC)cc3)cc2c1=O)c1ccccc1 (stereo not given),·,–,·,·,·
COc1ccc(-n2c(Cc3cccn3C)nnc2SCC(=O)N2CCCC2)cc1,–,–,–,45µM,–
COc1ccccc1NS(=O)(=O)c1cc(NC(=O)Nc2ccc(Cl)cc2Cl)ccc1N1CCCCC1,–,–,–,3.55µM,–
CCOC(=O)c1c(NC(=O)Cn2nnc(-c3ccccc3)n2)sc(CC)c1C,·,13µM,·,·,·
COc1ccccc1N1CCN(/N=C/c2ccc([N+](=O)[O-])cc2)CC1,–,–,–,18µM,–
CCCS(=O)(=O)N1CCCC(C(=O)NCCCOC)C1 (stereo not given),–,–,·,–,–
CCc1c(C)sc(NC(=O)/C=C/C(=O)O)c1C(N)=O,–,?,–,35.5µM,–
COc1cc(C2Nc3ccccc3NC3=C2C(=O)CC(C)(C)C3)cc(OC)c1OC (stereo not given),–,–,–,–,–
COc1ccc(CNC(=O)[C@H]2C[C@@H]2[C@H](NP(=O)(c2ccccc2)c2ccccc2)c2ccccc2)cc1OC,·,·,–,·,·
COc1ccc(N2CC3CCC(C2)N3CC(C)C)cc1,·,–[12.5 µM],·,·,·
CCOc1cc(S(=O)(=O)N(CCO)CCO)ccc1Br,·,–,·,·,·
O=C(CN1CC(=O)Oc2ccccc21)OCC(=O)c1ccccc1,–,–,?,?,–
CCOc1ccc(C(=O)CC(Sc2ccc(C)cc2)C(=O)O)cc1 (stereo not given),–,?,35µM,–[12.7 µM],?
SMILES,GRP78 ERSR act,12-LOX inh,Sfp PPTase inh,G9a block,VDR inh
O=C(Nc1nc(-c2ccccn2)cs1)c1ccccc1-n1cnnn1,–,?,16µM,10µM,?
CCCC1=C(C(=O)OCC)C(c2ccc(F)cc2)n2ncnc2N1 (stereo not given),–,–,–,?,–
CS(=O)(=O)c1ccccc1C(=O)N1CCN(S(=O)(=O)c2ccc(C3CCCCC3)cc2)CC1,–,–,·,50µM,–
Cc1ccc(-c2nc(C(=O)N3CCN(c4ccccc4)CC3)c3n2CCCCC3)cc1,–,–,·,–,–
COc1ccc(-c2nc(CCNC(=O)c3ccco3)cs2)cc1OC,–,–,–,?,–
COc1ccccc1N1CCN(CC(=O)Nc2nccs2)CC1,–,20µM,–,–,–
CN(Cc1nccn1C)C(=O)CC1C(=O)NCCN1Cc1cccc(Oc2ccccc2)c1 (stereo not given),–,–,–,?,–
COc1ccc(N2CCN(c3nc4c(c(=O)[nH]c(=O)n4C)n3Cc3cccc(C)c3)CC2)cc1,–,–,–,10µM,–
Cc1cccc(C)c1N(CC(=O)Nc1cc(Cl)ccc1Oc1ccccc1)S(C)(=O)=O,–,–,–,13µM,–
Cc1cc(NC(=O)CN2CCN(c3ncccn3)CC2)on1,·,–,·,·,·
CCOc1ccc(C2NC(=O)c3sc(=S)n(-c4ccccc4)c3N2)cc1 (stereo not given),–,?,?,32µM,?
Nc1nnc(-c2ccc(Cl)c([N+](=O)[O-])c2)s1,–,–,–,44.7µM,–
OCC1OC(n2cnc3c(=S)nc[nH]c32)C(O)C1O (stereo not given),–,·,3.5µM,16µM,–
